Consider 54 sequences from publication PMC10726135, “HNF4α isoforms regulate the circadian balance between carbohydrate and lipid metabolism in the liver”.

Whole data set: some 18,000 sequences, median “log2 normalized intensity” near 0.36, cut for the highest 2% near 7.3. This excerpt belongs to a sample that is enriched for the highest values.

For this assay, the target named is T1, HNF4alpha8 (COS-7 nuclear extract) (Homo sapiens, UniProt P41235-5 1-452).
T1 sequence: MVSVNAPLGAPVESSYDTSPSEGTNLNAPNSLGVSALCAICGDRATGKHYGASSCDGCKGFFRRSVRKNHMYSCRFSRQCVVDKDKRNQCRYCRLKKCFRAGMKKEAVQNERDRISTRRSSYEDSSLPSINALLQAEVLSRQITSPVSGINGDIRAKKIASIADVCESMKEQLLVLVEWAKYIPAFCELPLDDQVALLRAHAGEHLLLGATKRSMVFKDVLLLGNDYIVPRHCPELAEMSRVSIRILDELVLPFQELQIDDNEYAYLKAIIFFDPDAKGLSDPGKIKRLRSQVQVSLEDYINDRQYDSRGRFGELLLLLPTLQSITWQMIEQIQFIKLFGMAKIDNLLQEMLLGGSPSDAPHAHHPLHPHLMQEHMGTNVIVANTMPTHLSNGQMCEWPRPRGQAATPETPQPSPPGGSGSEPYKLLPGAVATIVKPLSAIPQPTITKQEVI
The assay can be described thus: protein-binding microarray; COS-7 nuclear extract on double-stranded Agilent 4x180k PBM; binding buffer, salt, pH and temperature not given in the material; high values mean tight binding. The settings on record: chain copies: 2; label: 3' end of strand 1 on the slide; dsDNA, one strand shown. Summed up:
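COS-7 cells were transiently transfected by CaPO4 with an expression vector for a human HNF4α isoform, and nuclear extracts were prepared from them. The extracts were applied to a custom Agilent SurePrint G3 4x180k array of double-stranded ~60-nt oligonucleotides, with ~44,000 test sequences spotted in quadruplicate. An Agilent G2565CA scanner imaged bound HNF4α at 2-µm resolution. Binding signal is the background-corrected, normalized gProcessedSignal from Agilent software.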
Turning to “AGGCCCTCGGCATCATGCCCTTTGGCCCCCGCCTAGGGAGATTAGAGTATCGGTCGA”, the binding signal is 7.71 log2 normalized intensity.
Regarding “CTGCTTGATAGCCATCTGGTGGACTTTGCTGCCTAGGGAGATTAGAGTATCGGTCGA”, the binding signal is 6.09 log2 normalized intensity.
Turning to “TCTTAACATCAGAAGTTGGACTTTGTACATGCCTAGGGAGATTAGAGTATCGGTCGA”, the binding signal turned out to be 9.76 log2 normalized intensity.
Take “CACGTGCAAAGTACAAAGTACAGAGATGGCGCCTAGGGAGATTAGAGTATCGGTCGA”: the binding signal was determined as 3.78 log2 normalized intensity.
With “TGGCTGGGCCCTGACCTCAAGTGACCTTTGGCCTAGGGAGATTAGAGTATCGGTCGA”, the binding signal came to 7.77 log2 normalized intensity.
To “CCTGCATATCCTGACTGCTGACCTTTAAGCGCCTAGGGAGATTAGAGTATCGGTCGA” belongs 5.56 log2 normalized intensity; to “CTATAGTTATCTCTGCTGATAGCATAAAGCGCCTAGGGAGATTAGAGTATCGGTCGA”, 0.212 log2 normalized intensity; to “GAATTCCATCCCAGGTCCACAGTGCACATTGCCTAGGGAGATTAGAGTATCGGTCGA”, 2.26 log2 normalized intensity.
Turning to “ACTTTGGGGAAATGACCTTTGTCCAGCTGTGCCTAGGGAGATTAGAGTATCGGTCGA”, the binding signal amounted to 7.84 log2 normalized intensity.
Turning to “CAGCTGTCGTGTGAATAGCACTGACCAGCTGCCTAGGGAGATTAGAGTATCGGTCGA”, the binding signal was found to be 0.27 log2 normalized intensity.
In the case of “ATGTGCCCTTTGTACCTGGGGCAAACATCAGCCTAGGGAGATTAGAGTATCGGTCGA”, the binding signal is 5.3 log2 normalized intensity.
For “ACCTGGAACTGAAAGAGACCTTTGACATCAGCCTAGGGAGATTAGAGTATCGGTCGA”, the binding signal is 5.23 log2 normalized intensity.
To “TTCACAGAGCAAGGGTCCAGATTAGAGCACGCCTAGGGAGATTAGAGTATCGGTCGA” belongs 2.52 log2 normalized intensity.
As for “TGTGCTAGATACTGGAGATATGTTGCTGGAGCCTAGGGAGATTAGAGTATCGGTCGA”, the binding signal stood at 0.67 log2 normalized intensity.
As for “TCTTTAGGCCAAACAAAAATATGGACTTTGGCCTAGGGAGATTAGAGTATCGGTCGA”, the binding signal was 6.57 log2 normalized intensity.
On to “GATGAGTGACCTTTGACCTCAGAGAGCCGGGCCTAGGGAGATTAGAGTATCGGTCGA”, for which the binding signal came out at 9.88 log2 normalized intensity.
In the case of “GTGAGGGAGGAGACTTTGACCTCTGCTAGGGCCTAGGGAGATTAGAGTATCGGTCGA”, the binding signal came out at 6.12 log2 normalized intensity.
Regarding “CACTCATGGTGTTTGCTTTGTGAAGGCTTAGCCTAGGGAGATTAGAGTATCGGTCGA”, the binding signal was 0.417 log2 normalized intensity.
Take “TTCCTGCATTAACATCAACATGGACTTTGAGCCTAGGGAGATTAGAGTATCGGTCGA”: the binding signal was found to be 9.28 log2 normalized intensity.
Next, “AAAATATGGACTTTGGAATTAAGAAAAGCTGCCTAGGGAGATTAGAGTATCGGTCGA”: 5.77 log2 normalized intensity.
Turning to “AAGTGACCCTGGTCTTTGCCCTTTCCTAGAGCCTAGGGAGATTAGAGTATCGGTCGA”, the binding signal came out at 3.98 log2 normalized intensity.
Turning to “ATTTGACCCTTGGCCAGGTGCAGTGGCTCAGCCTAGGGAGATTAGAGTATCGGTCGA”, the binding signal stood at 3.54 log2 normalized intensity.
As for “AGTTTTGCAACATACTGAAAAAGGGTTGTGGCCTAGGGAGATTAGAGTATCGGTCGA”, the binding signal turned out to be 1.23 log2 normalized intensity.
For the sequence “AACTATGCAGTGTCCATGGTGACCATGTGAGCCTAGGGAGATTAGAGTATCGGTCGA”, the binding signal was 1.71 log2 normalized intensity.
Turning to “TTTAAAAACTTATCTTGTGACCTTTGACTCGCCTAGGGAGATTAGAGTATCGGTCGA”, the binding signal worked out at 8.96 log2 normalized intensity.
Next, “GACCTTTGGACTTGATAGAGTTTAAGTCTTGCCTAGGGAGATTAGAGTATCGGTCGA”: 7.2 log2 normalized intensity; “ATTCTCACCACTAGGAAACTGACCTTTGCTGCCTAGGGAGATTAGAGTATCGGTCGA”: 6.07 log2 normalized intensity.
As to “GATGCTAGGTTTGTGAGTCCAAAGGTCAGCGCCTAGGGAGATTAGAGTATCGGTCGA”, the binding signal was 9.81 log2 normalized intensity.
Next, “TATGAGAGAGAGAGAGAGGTGGGCAAAGGTGCCTAGGGAGATTAGAGTATCGGTCGA”: 1.33 log2 normalized intensity; “ATCACATTCTAATCCTCTGGTCTTTGCCCCGCCTAGGGAGATTAGAGTATCGGTCGA”: 5 log2 normalized intensity; “ATGCTAAAGTCTACATTCTAGATGACCCCTGCCTAGGGAGATTAGAGTATCGGTCGA”: 6.17 log2 normalized intensity.
For the sequence “CTTTGGACTTGAATTATCCTTATGGTCTCTGCCTAGGGAGATTAGAGTATCGGTCGA”, the binding signal worked out at 0.611 log2 normalized intensity.
With “TGCTGGAGATGAGGCTCAGACCTGACCTTTGCCTAGGGAGATTAGAGTATCGGTCGA”, the binding signal turned out to be 7.17 log2 normalized intensity.
For the sequence “ACACAGTACTTTGTACATGGGAATAGACATGCCTAGGGAGATTAGAGTATCGGTCGA”, the binding signal was 0.975 log2 normalized intensity.
As to “GGTTAAAATTTATCTATTGGGTACAATGTTGCCTAGGGAGATTAGAGTATCGGTCGA”, the binding signal is 2.37 log2 normalized intensity.
To “GTGACTTGAAAGGGACTTAGAATCGAATTGGCCTAGGGAGATTAGAGTATCGGTCGA” belongs -0.0805 log2 normalized intensity; to “CCTATGGTCTGTTCACTTGCCAAGCCTAGTGCCTAGGGAGATTAGAGTATCGGTCGA”, -0.838 log2 normalized intensity; to “ACTTCGCTGGAGGTGTTAAAGTGCCATTGAGCCTAGGGAGATTAGAGTATCGGTCGA”, 1.75 log2 normalized intensity.
Next, “CACTTCTGAAAAAAATATTGAACAAAGATTGCCTAGGGAGATTAGAGTATCGGTCGA”: 0.276 log2 normalized intensity; “ATCTAAGCTGGACTTTGAACTTCATGTGTGGCCTAGGGAGATTAGAGTATCGGTCGA”: 8.61 log2 normalized intensity.
Take “CATGTGGTCCTAAGACTAACCTTTGACCATGCCTAGGGAGATTAGAGTATCGGTCGA”: the binding signal was 8.37 log2 normalized intensity.
Regarding “TGTTAGCAGAAACCATCTGGCTTGGCCCCCGCCTAGGGAGATTAGAGTATCGGTCGA”, the binding signal was 4.14 log2 normalized intensity.
Turning to “GTGAACCTTTGTCCCGTTATGGCACCAAGAGCCTAGGGAGATTAGAGTATCGGTCGA”, the binding signal was 1.55 log2 normalized intensity.
With “TTAGAGAAAGGGTCAAAGGTTAAGCCATTGGCCTAGGGAGATTAGAGTATCGGTCGA”, the binding signal amounted to 6.33 log2 normalized intensity.
For the sequence “AGTTTGCCACGGTCAGCAATGTGGACTTTGGCCTAGGGAGATTAGAGTATCGGTCGA”, the binding signal was found to be 6.83 log2 normalized intensity.
With “CCCAAGATGGATTGGGTCCACACATTCCTAGCCTAGGGAGATTAGAGTATCGGTCGA”, the binding signal is 0.829 log2 normalized intensity.
To “ATTCTCTTATCTACTTTAAGATTTGACCCTGCCTAGGGAGATTAGAGTATCGGTCGA” belongs 5.76 log2 normalized intensity; to “CTTTGGCCAAGGGCAGTGTTTGCCCAGCTTGCCTAGGGAGATTAGAGTATCGGTCGA”, 0.731 log2 normalized intensity; to “TGGTATGCTAGAGTACTTGGACTTTAACCTGCCTAGGGAGATTAGAGTATCGGTCGA”, 9.56 log2 normalized intensity.
As for “GTATTAACATGTAAATATGACCTTTGCTTTGCCTAGGGAGATTAGAGTATCGGTCGA”, the binding signal came to 7.1 log2 normalized intensity.
For “ATTCCCCGACTCCTGGGTGTGAGATAAGGCGCCTAGGGAGATTAGAGTATCGGTCGA”, the binding signal is 0.0557 log2 normalized intensity.
“GGAATTTGGACTTCAGCCCAGGCTGATTATGCCTAGGGAGATTAGAGTATCGGTCGA”: the binding signal came to 4.7 log2 normalized intensity.
As for “ACCAGCAATTTTCAGGGTTAAAAGTTCTGCGCCTAGGGAGATTAGAGTATCGGTCGA”, the binding signal was 1.05 log2 normalized intensity.
As for “GAGCAGCACTTTTGGAGTTTGACCTGGAGCGCCTAGGGAGATTAGAGTATCGGTCGA”, the binding signal was determined as 6.24 log2 normalized intensity.
